The source made the active and inactive calls.
Legend:
[1] = binders of probe aFSTL3 on microarray, primary screen, stem cell growth factor project, biochemical, small-molecule microarray, fluorescence 635/667 (AID 1064); settings: higher = more signal;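 further: measures binding of the biotinylated anti-FSTL3 antibody to printed compounds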
[2] = binders from COS7 lysate, DM2A8 probe, primary screen, torsin A project, cell lysate, small-molecule microarray, fluorescence 635/667 (AID 1065); settings: higher = more signal, COS7 lysate expressing mutant human TOR1A
[3] = binders of probe aFGF2 on microarray, primary screen, stem cell growth factor project, biochemical, small-molecule microarray, fluorescence 635/667 (AID 1067); settings: higher = more signal;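 further: measures binding of biotinylated aFGF2 protein to printed compounds on slides; z-score merges feature fluorescence and signal-to-noise across triplicate slides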
[4] = binders of probe aFGF10 on microarray, primary screen, stem cell growth factor project, biochemical, small-molecule microarray, fluorescence 635/667 (AID 1071); settings: higher = more signal;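 further: score merges 667 nm spot intensity and signal to noise from triplicate slides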
[5] = target: Neurogenic locus notch homolog protein 2 (Homo sapiens) (UniProt Q04721); assay: Notch2 binders on small-molecule microarrays, primary screen, biochemical, small-molecule microarray, 635 nm fluorescence, stem cell growth factors (AID 1073); settings: Notch2 binding, higher = more signal
[6] = target: Pro-neuregulin-1, membrane-bound isoform (Homo sapiens) (UniProt Q02297); assay: NRG1 binders on small-molecule microarrays, primary screen, psychiatric disease protein project, biochemical, small-molecule microarray, fluorescence 635/667 (AID 1075); settings: NRG1 binding, 635 nm fluorescence, higher = more signal;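 further: score combines 667 nm spot fluorescence with signal to noise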
[7] = test system: Neuregulin-1 EGF-like domain; assay: binders of neuregulin-1 EGF-like domain, primary screen, biochemical, small-molecule microarray, 635 nm fluorescence (AID 1081); settings: small-molecule microarray binding, higher = more signal;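 further: binding of the protein to compounds printed on small-molecule microarray slides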
[8] = FRG1 promoter luciferase signal modulators, primary screen, FRG1 inhibition for FSHD, cell-based, C2C12 myotubes, firefly/Renilla luciferase, luminescence (AID 1084); settings: higher = more signal, called active from +8 up or from −8 down
[9] = binders of probe aFST on microarray, primary screen, stem cell growth factor project, biochemical, small-molecule microarray, fluorescence 635/667 (AID 1086); settings: higher = more signal;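 further: score merges 667 nm fluorescence with signal-to-noise of each printed compound spot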
[10] = binders of probe aHhip on microarray, primary screen, stem cell growth factor project, biochemical, small-molecule microarray, fluorescence 635/667 (AID 1087); settings: higher = more signal;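 further: score merges spot fluorescence at 667nm with spot signal to noise ratio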
[11] = test system: PRMT1 (protein arginine N-methyltransferase 1); assay: PRMT1 binders on small-molecule microarrays, primary screen, biochemical, small-molecule microarray, 635 nm fluorescence (AID 1088); settings: small-molecule microarray binding, higher = more signal;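 further: binding of Prmt1 protein to compounds spotted on small-molecule microarray slides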
[12] = yeast growth modulation, basal conditions, primary screen, YJM789 clinical isolate, OD600, 24 h (AID 1089);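 further: growth of clinical yeast isolate S. cerevisiae YJM 789 seeded 1000 cells per well; test concentration not given here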; settings: S. cerevisiae YJM789 growth, higher = more signal, called active from +8 up or from −8 down
[13] = fission yeast growth modulation, primary screen, strain 972, OD600, 24 h, no modulator (AID 1090);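 further: basal condition with compound alone and no growth modifier present; test concentration not given here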; settings: S. pombe 972 growth, higher = more signal, called active from +8 up or from −8 down
[14] = S. cerevisiae growth modulation with rapamycin, primary screen, strain BY4716, OD600, 96 h (AID 1091); settings: higher = more signal, called active from +8 up or from −8 down; further: test concentration not given here
[15] = target: Torsin-1A-interacting protein 2 (Homo sapiens) (UniProt Q8NFQ8); assay: LULL1 binders on small-molecule microarray, primary screen, cell lysate, human LULL1 lysate, 635/667 nm fluorescence (AID 1092); settings: hLULL1 lysate binding, 635 nm fluorescence, higher = more signal;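 further: probe is lysate of COS7 cells overexpressing human LULL1; score merges per-feature 667 nm fluorescence with signal-to-noise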
[16] = E. coli growth modulation, two-sided OD650, primary screen, E. coli filamentation project, strain DRC41, 24 h (AID 1093); settings: OD650, 24 h, higher = more signal, called active from +8 up or from −8 down;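 further: MC1000 strain lacking acrAB efflux and sulA so SOS filamentation is blocked; test concentration not given here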
[17] = small-molecule microarray binders of probe aLefty2, primary screen, biochemical, biotinylated probe, 635/667 nm fluorescence (AID 1094); settings: higher = more signal;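 further: score merges spot fluorescence near 667 nm with spot signal-to-noise ratio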
[18] = test system: Noggin (protein binding on small-molecule microarray); assay: Noggin binders on small-molecule microarray, primary screen, biochemical, 635/667 nm fluorescence (AID 1095); settings: 635 nm fluorescence, higher = more signal;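 further: score merges 667 nm feature fluorescence with signal to noise over triplicate slides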
[19] = target: Neurogenic locus notch homolog protein 3 (Homo sapiens) (UniProt Q9UM47); assay: NOTCH3 binders on small-molecule microarray, primary screen, biochemical, 635/667 nm fluorescence (AID 1096); settings: NOTCH3 binding, 635 nm fluorescence, higher = more signal
[20] = small-molecule microarray binders of probe aEGFR, primary screen, biochemical, biotinylated probe, 635/667 nm fluorescence (AID 1097); settings: higher = more signal;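 further: probe is a biotinylated anti-EGFR antibody binding compounds printed on slides; score combines fluorescence near 667 nm and signal to noise of each spot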

Torsin-1A-interacting protein 2 (Homo sapiens), sequence (Q8NFQ8 whole entry, looked up): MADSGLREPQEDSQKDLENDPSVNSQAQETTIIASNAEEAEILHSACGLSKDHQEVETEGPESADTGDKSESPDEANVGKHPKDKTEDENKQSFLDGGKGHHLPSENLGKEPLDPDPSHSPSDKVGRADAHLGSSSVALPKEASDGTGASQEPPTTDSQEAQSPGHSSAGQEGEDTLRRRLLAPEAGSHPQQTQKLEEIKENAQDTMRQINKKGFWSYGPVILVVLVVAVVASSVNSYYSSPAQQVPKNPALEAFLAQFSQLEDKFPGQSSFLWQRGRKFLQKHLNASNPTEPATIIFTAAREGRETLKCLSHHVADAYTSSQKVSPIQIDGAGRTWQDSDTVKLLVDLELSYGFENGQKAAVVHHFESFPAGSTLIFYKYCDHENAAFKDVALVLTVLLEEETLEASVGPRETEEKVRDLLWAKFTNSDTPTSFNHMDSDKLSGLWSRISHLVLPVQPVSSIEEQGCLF
Neurogenic locus notch homolog protein 2 (Homo sapiens), sequence (Q04721 whole entry, looked up, canonical isoform): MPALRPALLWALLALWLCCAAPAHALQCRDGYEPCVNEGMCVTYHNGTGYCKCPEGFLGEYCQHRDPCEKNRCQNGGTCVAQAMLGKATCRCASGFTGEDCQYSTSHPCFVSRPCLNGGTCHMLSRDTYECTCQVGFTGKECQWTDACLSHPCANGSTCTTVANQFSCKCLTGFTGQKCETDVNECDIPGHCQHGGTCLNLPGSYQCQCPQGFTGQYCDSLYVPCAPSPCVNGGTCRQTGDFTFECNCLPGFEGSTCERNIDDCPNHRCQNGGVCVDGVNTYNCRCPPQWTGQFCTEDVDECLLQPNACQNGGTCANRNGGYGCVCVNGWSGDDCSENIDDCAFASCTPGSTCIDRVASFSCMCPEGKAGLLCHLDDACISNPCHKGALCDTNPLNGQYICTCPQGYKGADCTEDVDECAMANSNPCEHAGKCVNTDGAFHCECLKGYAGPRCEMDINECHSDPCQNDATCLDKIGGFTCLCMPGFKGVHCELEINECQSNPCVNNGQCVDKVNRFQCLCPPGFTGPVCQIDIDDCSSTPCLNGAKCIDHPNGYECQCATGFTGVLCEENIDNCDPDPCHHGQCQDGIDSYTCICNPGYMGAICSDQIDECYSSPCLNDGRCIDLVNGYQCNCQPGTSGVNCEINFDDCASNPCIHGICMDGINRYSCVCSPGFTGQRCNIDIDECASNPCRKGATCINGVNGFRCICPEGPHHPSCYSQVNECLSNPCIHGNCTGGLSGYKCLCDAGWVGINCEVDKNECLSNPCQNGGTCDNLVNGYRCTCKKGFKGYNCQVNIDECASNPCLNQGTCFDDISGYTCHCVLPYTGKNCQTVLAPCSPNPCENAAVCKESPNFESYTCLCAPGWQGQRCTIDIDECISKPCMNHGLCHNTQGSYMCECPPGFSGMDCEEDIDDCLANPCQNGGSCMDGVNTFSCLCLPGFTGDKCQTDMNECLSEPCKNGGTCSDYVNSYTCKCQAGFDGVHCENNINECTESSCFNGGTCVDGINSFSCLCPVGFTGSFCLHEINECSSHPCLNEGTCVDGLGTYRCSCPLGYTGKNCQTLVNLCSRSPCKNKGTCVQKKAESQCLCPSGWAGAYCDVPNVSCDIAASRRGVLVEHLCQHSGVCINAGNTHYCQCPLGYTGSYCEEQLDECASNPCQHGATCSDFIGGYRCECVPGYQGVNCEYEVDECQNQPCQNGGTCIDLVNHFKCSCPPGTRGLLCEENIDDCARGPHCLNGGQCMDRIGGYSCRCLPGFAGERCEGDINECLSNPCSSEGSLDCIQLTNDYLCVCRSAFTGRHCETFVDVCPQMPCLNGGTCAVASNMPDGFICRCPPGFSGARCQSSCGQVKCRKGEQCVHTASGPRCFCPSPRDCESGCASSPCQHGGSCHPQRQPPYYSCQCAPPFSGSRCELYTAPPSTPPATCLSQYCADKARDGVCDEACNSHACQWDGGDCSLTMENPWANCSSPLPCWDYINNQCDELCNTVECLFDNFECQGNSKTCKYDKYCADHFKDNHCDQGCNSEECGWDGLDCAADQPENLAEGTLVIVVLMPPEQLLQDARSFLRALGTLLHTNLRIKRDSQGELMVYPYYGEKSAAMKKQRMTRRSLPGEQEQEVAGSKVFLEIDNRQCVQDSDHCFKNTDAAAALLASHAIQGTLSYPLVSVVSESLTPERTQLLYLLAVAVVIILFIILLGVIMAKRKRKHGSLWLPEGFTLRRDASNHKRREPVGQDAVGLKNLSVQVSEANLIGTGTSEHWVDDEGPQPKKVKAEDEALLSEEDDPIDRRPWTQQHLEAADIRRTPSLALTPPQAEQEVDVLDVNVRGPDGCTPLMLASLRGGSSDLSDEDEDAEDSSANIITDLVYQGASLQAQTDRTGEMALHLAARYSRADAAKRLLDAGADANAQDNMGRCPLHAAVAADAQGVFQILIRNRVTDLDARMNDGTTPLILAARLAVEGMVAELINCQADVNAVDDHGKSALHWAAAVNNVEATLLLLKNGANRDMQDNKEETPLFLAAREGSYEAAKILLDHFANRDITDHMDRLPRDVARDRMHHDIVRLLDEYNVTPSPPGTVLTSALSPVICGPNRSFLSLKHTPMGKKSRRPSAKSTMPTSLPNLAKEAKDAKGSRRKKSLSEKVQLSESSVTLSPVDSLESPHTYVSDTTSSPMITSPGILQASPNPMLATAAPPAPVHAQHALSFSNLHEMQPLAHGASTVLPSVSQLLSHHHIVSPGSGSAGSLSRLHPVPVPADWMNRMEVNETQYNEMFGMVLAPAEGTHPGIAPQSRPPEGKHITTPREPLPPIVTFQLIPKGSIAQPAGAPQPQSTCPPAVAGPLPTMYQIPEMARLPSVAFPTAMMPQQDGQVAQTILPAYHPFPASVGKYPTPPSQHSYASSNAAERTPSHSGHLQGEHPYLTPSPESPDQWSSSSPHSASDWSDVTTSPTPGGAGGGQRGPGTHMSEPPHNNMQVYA
Pro-neuregulin-1, membrane-bound isoform (Homo sapiens), sequence (Q02297 whole entry, looked up, the tested form may be a part, canonical isoform): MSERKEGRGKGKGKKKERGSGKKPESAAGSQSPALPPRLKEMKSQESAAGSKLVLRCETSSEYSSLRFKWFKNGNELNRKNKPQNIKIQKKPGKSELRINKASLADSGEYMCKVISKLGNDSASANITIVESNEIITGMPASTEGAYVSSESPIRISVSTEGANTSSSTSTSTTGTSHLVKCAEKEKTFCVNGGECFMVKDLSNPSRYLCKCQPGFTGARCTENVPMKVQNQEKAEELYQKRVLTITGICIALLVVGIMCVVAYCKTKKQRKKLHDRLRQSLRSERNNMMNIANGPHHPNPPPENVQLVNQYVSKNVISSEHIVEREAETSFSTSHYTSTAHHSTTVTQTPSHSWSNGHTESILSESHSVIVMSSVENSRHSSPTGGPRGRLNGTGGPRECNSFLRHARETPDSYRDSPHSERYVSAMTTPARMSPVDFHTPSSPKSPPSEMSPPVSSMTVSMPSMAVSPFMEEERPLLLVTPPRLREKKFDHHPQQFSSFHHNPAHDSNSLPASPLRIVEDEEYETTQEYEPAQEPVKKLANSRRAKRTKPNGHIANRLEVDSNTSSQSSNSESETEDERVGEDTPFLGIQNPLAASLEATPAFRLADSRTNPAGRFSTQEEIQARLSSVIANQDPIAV

CCC#CCN(Cc1ccccc1Br)[C@H](/C=C/C1CC1)[C@@H](O)Cc1ccccc1
composite z-score [1]: 0.689
composite z-score [2]: 0.131
composite z-score [3]: -0.17
composite z-score [4]: -0.548
composite z-score [5]: -1.46
composite z-score [6]: -0.285
composite z-score [7]: -0.33
z-score [8]: -1.96 (inactive)
composite z-score [9]: -0.17
composite z-score [10]: -0.169
composite z-score [11]: -0.134
z-score [12]: -2.3 (inactive)
z-score [13]: -1.55 (inactive)
z-score [14]: -1.72 (inactive)
composite z-score [15]: -0.783
z-score [16]: 1.35 (inactive)
composite z-score [17]: 0.208
composite z-score [18]: -0.679
composite z-score [19]: -0.838
composite z-score [20]: -0.18

CN(C)C(=O)[C@]1(Cc2ccccc2CN=[N+]=[N-])N=C(c2ccc(OCCCO)cc2)O[C@@H]1c1ccccc1
composite z-score [1]: 0.168
composite z-score [2]: -0.242
composite z-score [3]: 0.0577
composite z-score [4]: 0.863
composite z-score [5]: 0.666
composite z-score [6]: 1.62
composite z-score [7]: 0.96
z-score [8]: -3.49 (inactive)
composite z-score [9]: 0.694
composite z-score [10]: -0.0618
composite z-score [11]: 1.57
z-score [12]: -0.545 (inactive)
z-score [13]: -1.07 (inactive)
z-score [14]: 20.8 (active)
composite z-score [15]: 3.29
z-score [16]: -0.915 (inactive)
composite z-score [17]: -0.0352
composite z-score [18]: 0.104
composite z-score [19]: 0.439
composite z-score [20]: 0.0958

C#Cc1cc2ccccc2oc1=O
composite z-score [1]: 0.985
composite z-score [2]: -0.109
composite z-score [3]: 0.153
composite z-score [4]: -0.232
composite z-score [5]: -1.81
composite z-score [6]: 0.785
composite z-score [7]: 1.29
z-score [8]: 1.35 (inactive)
composite z-score [9]: -0.839
composite z-score [10]: -0.14
composite z-score [11]: 0.914
z-score [12]: -1.81 (inactive)
z-score [13]: -7.83 (inactive)
z-score [14]: -1.11 (inactive)
composite z-score [15]: 0.969
z-score [16]: -1.45 (inactive)
composite z-score [17]: -0.313
composite z-score [18]: -2.71
composite z-score [19]: -1.32
composite z-score [20]: -0.325

O=C(NCCN1CCOCC1)[C@@H]1c2ccccc2C(=O)N(C2Cc3ccccc3C2)[C@H]1c1ccc(CO)cc1
composite z-score [1]: 0.704
composite z-score [2]: 0.0352
composite z-score [3]: -0.163
composite z-score [4]: -0.465
composite z-score [5]: -0.168
composite z-score [6]: 0.855
composite z-score [7]: 1.25
z-score [8]: -1.39 (inactive)
composite z-score [9]: -0.768
composite z-score [10]: -0.173
composite z-score [11]: 0.925
z-score [12]: -2.95 (inactive)
z-score [13]: -0.534 (inactive)
z-score [14]: -0.979 (inactive)
composite z-score [15]: 3.2
z-score [16]: 1.78 (inactive)
composite z-score [17]: -0.0145
composite z-score [18]: -0.398
composite z-score [19]: 0.123
composite z-score [20]: -0.214

COc1ccc(C#Cc2ccc3c(c2)[C@]2(C(=O)N3)[C@H](c3ccc(OCCO)cc3)N3[C@H](c4ccccc4)[C@H](c4ccccc4)OC(=O)[C@H]3[C@@H]2C(=O)NC[C@H](O)c2ccccc2)cc1
composite z-score [1]: -0.338
composite z-score [2]: 0.411
composite z-score [3]: -0.0276
composite z-score [4]: 0.422
composite z-score [5]: 1.16
composite z-score [6]: 1.55
composite z-score [7]: 1.13
z-score [8]: -0.164 (inactive)
composite z-score [9]: 0.547
composite z-score [10]: -0.236
composite z-score [11]: 1.57
z-score [12]: 4.38 (inactive)
z-score [13]: 2.39 (inactive)
z-score [14]: 4.82 (inactive)
composite z-score [15]: 3.08
z-score [16]: 1.16 (inactive)
composite z-score [17]: -0.0977
composite z-score [18]: 0.447
composite z-score [19]: 1.08
composite z-score [20]: -0.0152

Reference: PubChem BioAssay
